From PubChem BioAssay AID2685 (National Center for Advancing Translational Sciences (NCATS), 2010) come the findings set out here.

Hit rate of the full screen: of about 320,000 compounds, about 2,100 (0.66%) were called active. Inconclusive results (about 53%) are left out. The sample holds actives, similar compounds and a random draw of the others, so the mix is not that of the screen. Calls follow the shape of the dose curve; as a rule, active = well fitted inhibition curve with a large enough effect in the signal ratio, with a control signal flat (not every such curve was filed as active); inconclusive = small, poorly fitted or top-dose-only effect, or effect the other way, or a change in a side signal; inactive = flat fitted curve, though single readings scatter; the % refers to the signal ratio.
Potency is read from the fitted curve at half-maximal effect.

The nature of this assay: qHTS Assay for Lipid Storage Modulators in Drosophila S3 Cells.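 As to cell number change: cells counted by Cell Tracker Red CMTPX staining in the red channel.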 Particulars: BODIPY lipid droplet fluorescence, 18-24 h, cells fed with added oleic acid; cell number change: measured here: cell count max response; series mostly up to 46.1 µM. The method in brief:
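Laser-scanning cytometry quantifies lipid droplet accumulation (500–530 nm total intensity; droplet/cell object ratio) in oleic acid-fed (400 uM added) Drosophila S3 cells treated with a concentration series. 20 uM Triacsin C defined 100% inhibition.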
Turning to `COC(=O)c1ccc(-n2c(C)ccc2-c2ccccc2)cc1`, the Potency entry was “inactive”.
Take `Cc1cc2ncn(-c3ncnc4sc5c(c34)CCCC5)c2cc1C`: the Potency entry was “inactive” and the cell number change is 8.27%.
For `O=C1CCCc2ccccc2N1`, in that order: “inactive” and 15.4%.
For `Cn1c(Cn2c3ccccc3c3ccccc32)n[nH]c1=S`, the Potency result is “inactive” and the cell number change is -6.36%.
For `NC(=O)/C=C\c1cn(-c2ccccc2)nc1-c1ccc2c(c1)OCCO2`, in that order: “inactive” and 13.6%.
For `CCc1ccc(NC(=O)[C@H](Cc2ccccc2)NC(=O)C2CCN(C(=O)[C@@H](N)CC(C)C)CC2)cc1`, in that order: “inactive” and 18%.
Turning to `CC(C)Oc1ccc(C(=O)Nc2c3c(nn2C(C)(C)C)CS(=O)(=O)C3)cc1`, the Potency result is “inactive”.
Consider `CCCNc1c(NS(=O)(=O)c2ccc(Br)cc2)c(=O)oc2ccccc12`, for which the Potency result was “inactive” and the cell number change was -47.1%.
Take `Cc1cc[n+](C2=C([O-])c3ccccc3C(=O)/C2=N\S(=O)(=O)c2cccs2)cc1C`: the Potency is 8.2 µM (active) and the cell number change was determined as -25.5%.
For `Cc1ccc(NS(=O)(=O)c2ccc(C(=O)OCC(=O)Nc3cc(C)on3)cc2)cc1`, in that order: “inactive” and -18.1%.
For `CN1C(=S)SC(N(O)C(=O)Nc2ccc(Cl)c(Cl)c2)C1(C)C` (stereo not drawn), in that order: “inactive” and -15%.
For `COc1ccc(NC(=O)C2CCN(S(=O)(=O)c3ccc4c(c3)NC(=O)C(C)S4)CC2)cc1` (stereo not drawn), in that order: “inactive” and 2.12%.
Consider `CC(=O)Nc1ccc2c(c1)nc(CCN1CCN(c3ccccn3)CC1)n2C`, for which the Potency result was “inactive” and the cell number change is -2.13%.
As for `COc1ccc(C(C)=O)cc1COC(=O)c1cc(C)oc1C`, the Potency entry is “inactive” and the cell number change is -12.2%.
For `CC(Cl)C(=O)Nc1cc(C(F)(F)F)ccc1N1CCOCC1` (stereo not drawn), in that order: “inactive” and -4.52%.
`COc1ccccc1OCCC(=O)Nc1cccc(S(=O)(=O)N2CCCCC2)c1`: the Potency entry was “inactive” and the cell number change was determined as 9.54%.
In the case of `C=Cc1ccc(C(=O)N2CCCC(CCC(=O)N3CCN(c4ccccn4)CC3)C2)cc1` (stereo not drawn), the Potency entry is “inactive” and the cell number change came out at -2.91%.
For `CC(=O)N/N=C(\C)CC(=O)Nc1cccc2c1CCCC2`, in that order: “inactive” and -11.4%.
`CCOC(=O)C1(Cc2ccc(Cl)cc2)CCN(C(=O)c2cc(C)nc(C)n2)CC1`: the Potency result was “inactive” and the cell number change was -4.86%.
For `O=c1[nH]c(=O)c2nnc(N/N=C\c3ccc(O)cc3)nc2[nH]1`, in that order: “inactive” and -0.285%.
For `CC(NC(=O)c1ccccc1)C(=O)NC1=NCCS1` (stereo not drawn), in that order: “inactive” and -3.51%.
With `CC(C)(C)c1ccc(OC(=O)Cn2c(C(F)(F)F)nc3ccccc32)cc1`, the Potency was 13 µM (active) and the cell number change is -15.3%.
For `C/C(=N/Nc1ccccc1[N+](=O)[O-])c1ccc([N+](=O)[O-])cc1`, in that order: “inactive” and 22.2%.
For `O=C(NNC(=O)c1cnccc1C(F)(F)F)c1ccccc1`, in that order: “inactive” and 8.28%.
As for `Cc1ccc(/C=N/NC(=O)Cc2c(F)cccc2Cl)s1`, the Potency result was “inactive” and the cell number change was found to be 13.4%.
For `CCOC(=O)c1c(NC(=O)COC(=O)Cn2c(C(F)(F)F)nc3ccccc32)sc(C)c1C`, in that order: “inactive” and 2.48%.
For `CCOCCCNC(c1ccccc1)c1ccncc1` (stereo not drawn), in that order: “inactive” and 7.02%.
As to `O=C(CSc1cn(Cc2cccc(F)c2)c2ccccc12)NCc1ccc(F)cc1`, the Potency entry was “inactive” and the cell number change was 3.63%.
For `Cc1cc(C(=O)N2CCCC(C(=O)c3ccc4ccccc4c3)C2)n(C)n1` (stereo not drawn), in that order: 25.9 µM (active) and -14.9%.
For `CNCC(=O)N1CCN(c2ncc(C(F)(F)F)cc2Cl)CC1`, in that order: “inactive” and -11.3%.
On to `O=C(/C=C/c1cccc([N+](=O)[O-])c1)c1ccco1`, for which the Potency is 4.11 µM (active) and the cell number change was -29.8%.
For `CCCNC(=O)Nc1nc(CC(=O)OCC)cs1`, in that order: “inactive” and -16.9%.
Take `Cc1onc(-c2ccccc2)c1C(N)=O`: the Potency result was “inactive”.
Turning to `CCOC(=O)N1CCN(S(=O)(=O)c2ccc(Cl)cc2)CC1`, the Potency entry was “inactive” and the cell number change was 24.3%.
For `COc1ccccc1N(CC(=O)Nc1ccccc1C(=O)N1CCCC1)S(C)(=O)=O`, in that order: 18.4 µM (active) and 1.61%.
For the compound `CC(OC(=O)c1nc(Cl)ccc1Cl)C(=O)Nc1ccccc1F` (stereo not drawn), the Potency result was “inactive” and the cell number change turned out to be -13.3%.
For `Cc1ccc2cccc(Oc3nnnn3-c3ccccc3)c2n1`, in that order: “inactive” and 10.6%.
Regarding `CCOCC(=O)N1CCCC(C(=O)OCC)C1` (stereo not drawn), the Potency is 18.4 µM (active) and the cell number change is -14.8%.
For `Cc1ccc(NC(=O)c2ccc(S(=O)(=O)N3CCC(C)CC3)cc2)cc1`, in that order: “inactive” and 29.6%.
For `O=C(CS(=O)(=O)Cc1ccccc1)NCc1ccco1`, in that order: “inactive” and -5.74%.
For `CCCCC1C2C(=O)N(c3ccc(C)cc3)C(=O)C2ON1c1ccccc1` (stereo not drawn), in that order: “inactive” and 7.09%.
`COC(=O)c1cc(OC)c(OC)cc1NC(=S)NC(=O)c1ccco1`: the Potency is 18.4 µM (active) and the cell number change amounted to -15.6%.
For `O=C(NC1CCS(=O)(=O)C1)c1cccc(Br)c1` (stereo not drawn), in that order: “inactive” and -19.9%.
For `COc1ccc(OCC(=O)Nc2ccc(NC(=O)c3cccs3)c(OC)c2)cc1`, in that order: “inactive” and 10.8%.
For `CSc1ccc(S(=O)(=O)Nc2c(C)cccc2C)cc1`, in that order: “inactive” and 1.28%.
As to `CSc1ccc(-c2nc(CSCC(=O)NCCCN3CCOCC3)c(C)o2)cc1`, the Potency entry is “inactive” and the cell number change is -0.666%.
Regarding `CCO[C@@H]1OC(C(=O)N2CCN(Cc3ccc4c(c3)OCO4)CC2)=C[C@H](c2ccc3c(c2)OCO3)[C@H]1CCCO`, the Potency result is “inactive”.
Regarding `O=C(N=C1N=C2C=CC=CN2Cc2ccccc21)c1ccc(S(=O)(=O)N2CCCC2)cc1`, the Potency entry was “inactive” and the cell number change is 13.8%.
Take `COc1ccc(-n2nc(C(=O)NCC(=O)N(C)Cc3ccccc3)c3ccccc3c2=O)c(OC)c1`: the Potency result is “inactive” and the cell number change is 9.58%.
For `O=C(O)c1ccc(S(=O)(=O)/N=C2\C=C(Nc3ccccc3F)C(=O)c3ccccc32)cc1`, in that order: 6.51 µM (active) and 2.14%.
`CCOc1ccc(CCNC(=O)c2cccc(-n3cnnn3)c2)cc1OCC`: the Potency was 0.0731 µM (active) and the cell number change is -24.8%.
For `CCN(CC(=O)Nc1ccccc1C(F)(F)F)C(=O)CSCc1ccc(C)cc1`, in that order: “inactive” and 3.04%.
Turning to `O=C(c1ccc(CS(=O)c2cccc(Cl)c2)o1)N1CCCCCC1` (stereo not drawn), the Potency entry is “inactive” and the cell number change amounted to -0.885%.
In the case of `CSc1ccc(C2C(C(=O)c3ccco3)=C(O)C(=O)N2c2nnc(SC)s2)cc1` (stereo not drawn), the Potency is 7.31 µM (active) and the cell number change was -24.7%.
Take `CC(NC(=O)C1CCC1)c1ccccc1` (stereo not drawn): the Potency result was “inactive”.
Turning to `CSc1nnc(-c2sc3cc(Cl)ccc3c2Cl)n1C`, the Potency was 23.1 µM (active) and the cell number change was -10.5%.
Regarding `COc1cc(/C=C2\C(=N)N3N=C(S(C)(=O)=O)SC3=NC2=O)ccc1OS(=O)(=O)c1ccccc1`, the Potency result was “inactive” and the cell number change was -27%.
Take `COc1ccc2c(c1)c(/C=C/c1cc[n+](C)cc1)cn2C`: the Potency entry is “inactive”.
On the same count and under the same terms, for `O=C(c1cc(COc2ccccc2)on1)N1CCCC(OCc2cccnc2)C1` (stereo not drawn) the value was 1.03 µM (active).
As to `CN(CCc1ccccn1)Cc1ccc(Cl)cc1`, the Potency result was “inactive” and the cell number change turned out to be 7.49%.
For `Cc1ccc(NC(=S)NC(C)CCc2ccccc2)cc1C` (stereo not drawn), in that order: “inactive” and 23.4%.
For `COCCNC(=O)CCCn1c(=O)c2cc(OC)c(OC)cc2n(CC(=O)c2ccc(Cl)cc2)c1=O`, in that order: “inactive” and -4.78%.
For `Cc1cc(C)n(-c2cc(N3CCOCC3)ncn2)n1`, in that order: “inactive” and -1.49%.
Take `CC(=O)c1nn(-c2ccccc2)cc1C(=O)c1cccc(Br)c1`: the Potency entry was “inactive” and the cell number change is -13.3%.
For the compound `O=C(NCCNC(=O)c1ccccc1Br)c1ccccc1Br`, the Potency result was “inactive” and the cell number change was found to be 13.7%.
On to `COc1ccc(CCN(C)C(=O)c2cc(-c3ccccc3)nc3ccccc23)cc1OC`, for which the Potency result is “inactive” and the cell number change was -2.7%.
For `C=CCOc1ccc(-c2nc3c(c(=O)[nH]c(=O)n3CCCC)n2C)cc1Br`, in that order: “inactive” and 12.1%.
For `CC(C)(C)NC(=O)NC(=O)CN1CCCc2ccccc21`, in that order: “inactive” and -16.4%.
For `COc1ccc(CCNS(=O)(=O)c2c(C)[nH]c(C)c2C(=O)N2CCCCC2)cc1OC`, in that order: “inactive” and -25.1%.
`CC1CC1C(=O)Nc1nc(-c2ccccn2)cs1` (stereo not drawn): the Potency result is “inactive”.
Consider `Cc1cc(C(=O)N/N=C/c2c(CO)cnc(C)c2O)c2ccccc2n1`, for which the Potency is 5.17 µM (active) and the cell number change was -19.9%.
For `CC1CCCCC1NC(=O)c1ccc(S(=O)(=O)N2CCCC2)cc1` (stereo not drawn), in that order: “inactive” and 25.1%.
For `CCCc1cc(=O)oc2cc(OCC(=O)NCCc3ccc(S(N)(=O)=O)cc3)ccc12`, in that order: “inactive” and -10.3%.
Take `COc1ccccc1CNC(=O)C1CCN(S(=O)(=O)c2ccc(N3CCCC3=O)cc2)CC1`: the Potency entry was “inactive” and the cell number change amounted to 16.5%.
For `COc1cccc(CNC(=O)COC(=O)c2nc(Cl)c(Cl)c(Cl)c2Cl)c1`, in that order: 14.6 µM (active) and -29.4%.
For `COc1ccc(OC)c(C(=O)CSc2nnc(Cc3cccs3)n2C)c1`, in that order: “inactive” and -18.3%.
For `O=C(NCCNC1CCCCC1)c1ccco1`, in that order: “inactive” and 17.5%.
For the compound `c1ccc(-c2nc(-c3nccc4ccccc34)oc2-c2ccccc2)cc1`, the Potency result is “inactive” and the cell number change was -5.47%.
As to `CC(C)CN(C(=O)CCC(=O)OCC(=O)N(C)c1ccccc1)c1c(N)n(CC(C)C)c(=O)[nH]c1=O`, the Potency result was “inactive”.
Regarding `Cc1ccc2c(c1)C(=O)C(=O)N2CCCOc1ccccc1C`, the Potency result was “inactive” and the cell number change turned out to be -3.05%.
For `CCOC(=O)CSc1ccc(S(=O)(=O)N(C)C2CCCCC2)cc1[N+](=O)[O-]`, in that order: 25.9 µM (active) and -12.4%.
On to `CCOC(=O)CN1NC2(CCC(C)CC2)NC1=S` (stereo not drawn), for which the Potency was 18.4 µM (active) and the cell number change is 16.5%.
For `COc1ccc(N2CCN(CC(=O)c3ccccc3)CC2)cc1`, in that order: “inactive” and 8.26%.
Consider `Cc1cccc(/C=C2\Sc3ccc(C(=O)N4CCC(C)CC4)cc3N(C)C2=O)c1`, for which the Potency entry is “inactive”.
With `COc1cccc(C(=O)NCCS(=O)(=O)N2CC(C)CC(C)C2)c1` (stereo not drawn), the Potency result is “inactive” and the cell number change came to 28.7%.
For `CCc1ccc(C(=O)c2oc3nc(C)cc(C)c3c2N)cc1`, in that order: 25.9 µM (active) and -19.5%.
For `Cc1cccc(-c2ccc3ncnc(N(C)Cc4ccco4)c3c2)c1`, in that order: “inactive” and -20.6%.
For `CN(c1ccc(C(=O)Nc2ccccc2C(=O)N2CCOCC2)cc1)S(C)(=O)=O`, in that order: “inactive” and -16%.
Take `CC(=O)Nc1cccc(C(=O)NC(C)c2ccc(-n3ccnc3)cc2)c1` (stereo not drawn): the Potency result is “inactive”.
With `CCOC(=O)COc1ccc(C)cc1-c1ccno1`, the Potency result is “inactive”.
The same measure, in the same setting: in the case of `CN(C)S(=O)(=O)c1cccc(NC(=O)c2cncc(Br)c2)c1` it was “inactive”.
For `Cc1c(OCC(=O)NCC(O)c2ccccc2)ccc2c(-c3ccccc3)cc(=O)oc12` (stereo not drawn), the Potency is 16.4 µM (active) and the cell number change was found to be -9.69%.
Take `Cc1ccc(C)c(OCCC(=O)OCC(=O)Nc2cccc(S(=O)(=O)N3CCCC3)c2)c1`: the Potency result was “inactive” and the cell number change is 13%.
